Measured values taken from PubChem BioAssay AID1159580 (chemical genetic matrix, 2015).
Hit rate of the full screen: of about 5,500 compounds, about 2,000 (36%) were called active. Not shown: some 18% with an inconclusive outcome. Cut-off read from the data, not from the text of the source: active = normalized growth mostly below about 0.91 (no sharp cut-off); inconclusive = no clear call, values can overlap the other calls; inactive = mostly above about 0.92. The list shows a part of the results.

Assay: chemical genetic growth profiling, strain panel (AID 1159580);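 note: tested at 20 µM; growth read once vehicle control cultures reached saturation at 30 °C; 1 = growth at the plate median or of vehicle wells; lower values mean less growth of the strain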
Settings: S. cerevisiae deletion strains, growth OD
[1] = locus YNL128W, strain TEP1, active compounds read low
[2] = locus YPL055C, strain LGE1, active compounds read low

Measured: normalized growth

OC[C@H]1O[C@@H](n2cnc3c(NC4CCCC4)ncnc32)C(O)[C@H]1O (some centres undefined)
inactive: locus YAL013W, strain DEP1, active compounds read low 0.994 | locus YAL040C, strain CLN3, active compounds read low 0.989 | locus YER002W, strain NOP16, active compounds read low 1.03 | locus YJR075W, strain HOC1, active compounds read low 1.01 | locus YMR263W, strain SAP30, active compounds read low 1.03 | [1] 1 | locus YNL175C, strain NOP13, active compounds read low 1.03 | locus YNL197C, strain WHI3, active compounds read low 1.04 | locus YNL224C, strain SQS1, active compounds read low 1 | locus YOR083W, strain WHI5 (second series), active compounds read low 1.03 | [2] 1.01

CC1(C)C(=O)CC[C@@]2(C)C1C[C@@H](O)[C@@]1(C)C3=CC(=O)O[C@@H](c4ccoc4)[C@]3(C)CCC21 (some centres undefined)
inactive: locus YAL021C, strain ccr4, active compounds read low 1.02 | locus YAL026C, strain drs2, active compounds read low 1.02 | locus YAL030W, strain snc1, active compounds read low 1.02 | locus YBL061C, strain skt5, active compounds read low 1.03 | locus YBR009C, strain hhf1, active compounds read low 1.01 | locus YBR021W, strain FUR4, active compounds read low 0.967 | locus YBR023C, strain chs3, active compounds read low 1.02 | locus YBR171W, strain sec66, active compounds read low 1.04 | locus YBR229C, strain ROT2, active compounds read low 1.01 | locus YBR231C, strain swc5, active compounds read low 1.01 | locus YBR279W, strain paf1, active compounds read low 1.01 | locus YCL011C, strain gbp2, active compounds read low 1.02 | locus YCL016C, strain dcc1, active compounds read low 1.02 | locus YCL029C, strain bik1, active compounds read low 0.999 | locus YCL069W, strain vba3, active compounds read low 1.02 | locus YCR088W, strain abp1, active compounds read low 1.02 | locus YDL005C, strain med2, active compounds read low 1.05 | locus YDL035C, strain GPR1, active compounds read low 1.01 | locus YDL040C, strain nat1, active compounds read low 1.02 | locus YDL074C, strain BRE1, active compounds read low 1.01 | locus YDL101C, strain DUN1, active compounds read low 1.03 | locus YDL134C, strain PPH21, active compounds read low 1.03 | locus YDL185W, strain tfp1, active compounds read low 1.02 | locus YDL192W, strain arf1, active compounds read low 0.987 | locus YDR001C, strain nth1, active compounds read low 1.03 | locus YDR069C, strain doa4, active compounds read low 1.01 | locus YDR101C, strain arx1, active compounds read low 0.963 | locus YDR137W, strain rgp1, active compounds read low 1.05 | locus YDR159W, strain sac3, active compounds read low 1.05 | locus YDR162C, strain NBP2, active compounds read low 1.01 | locus YDR195W, strain ref2 0.982 | locus YDR297W, strain sur2, active compounds read low 1.02 | locus YDR318W, strain mcm21, active compounds read low 1.01 | locus YDR334W, strain swr1, active compounds read low 1.02 | locus YDR335W, strain msn5, active compounds read low 1.01 | locus YDR388W, active compounds read low 1 | locus YDR392W, strain spt3, active compounds read low 1.03 | locus YDR502C, strain sam2, active compounds read low 1.02 | locus YEL003W, strain gim4, active compounds read low 1.02 | locus YEL037C, strain rad23, active compounds read low 1.02 | locus YEL061C, strain CIN8 (second series), active compounds read low 1.03 | locus YEL061C, strain CIN8, active compounds read low 1 | locus YER015W, strain faa2, active compounds read low 1.01 | locus YER016W, strain bim1, active compounds read low 1.03 | locus YER110C, active compounds read low 1 | locus YER111C, strain swi4, active compounds read low 1.02 | locus YER155C, strain BEM2 (second series), active compounds read low 1.03 | locus YER155C, strain BEM2, active compounds read low 0.997 | locus YER167W, strain BCK2, active compounds read low 0.989 | locus YFR010W, strain ubp6, active compounds read low 1.01 | locus YGL078C, strain dbp3, active compounds read low 1.03 | locus YGL086W, strain mad1, active compounds read low 0.998 | locus YGL167C, strain pmr1, active compounds read low 1.04 | locus YGL173C, strain kem1, active compounds read low 1.03 | locus YGL227W, strain vid30, active compounds read low 1.03 | locus YGL240W, strain doc1, active compounds read low 1.02 | locus YGL248W, strain PDE1, active compounds read low 1.03 | locus YGL253W, strain hxk2, active compounds read low 1.01 | locus YGR135W, strain pre9, active compounds read low 1.06 | locus YGR252W, strain gcn5, active compounds read low 1 | locus YHR013C, strain ard1, active compounds read low 1.03 | locus YHR027C, strain rpn1, active compounds read low 1.02 | locus YHR079C, strain IRE1 (second series), active compounds read low 0.998 | locus YHR094C, strain hxt1, active compounds read low 0.991 | locus YHR129C, strain ARP1, active compounds read low 1.01 | locus YHR142W, strain chs7, active compounds read low 1.04 | locus YHR200W, strain rpn10, active compounds read low 1 | locus YIL066C, strain RNR3, active compounds read low 1 | locus YIL073C, strain SPO22, active compounds read low 0.977 | locus YIL125W, strain kgd1, active compounds read low 0.984 | locus YIR030C, strain dcg1, active compounds read low 0.999 | locus YJL092W, strain hpr5, active compounds read low 1.03 | locus YJL095W, strain BCK1 (second series), active compounds read low 1.01 | locus YJL095W, strain BCK1, active compounds read low 1.04 | locus YJL115W, strain asf1, active compounds read low 1.04 | locus YJL129C, strain trk1, active compounds read low 1.02 | locus YJL134W, strain LCB3, active compounds read low 1 | locus YJL154C, strain vps35, active compounds read low 1.02 | locus YJL164C, strain tpk1, active compounds read low 1.02 | locus YJL166W, strain qcr8, active compounds read low 1.02 | locus YJL168C, strain set2, active compounds read low 1 | locus YJL187C, strain SWE1 (second series), active compounds read low 1.04 | locus YJL187C, strain SWE1, active compounds read low 1.02 | locus YKL009W, strain mrt4, active compounds read low 1.02 | locus YKL068W, active compounds read low 1 | locus YKL085W, strain MDH1 (second series), active compounds read low 0.993 | locus YKL085W, strain MDH1, active compounds read low 0.993 | locus YKL160W, strain elf1, active compounds read low 1.02 | locus YKR001C, strain vps1, active compounds read low 0.975 | locus YKR026C, strain gcn3, active compounds read low 1.02 | locus YKR091W, strain srl3, active compounds read low 1.03 | locus YLL001W, strain dnm1, active compounds read low 1.03 | locus YLL026W, active compounds read low 1.02 | locus YLL041C, strain sdh2, active compounds read low 1 | locus YLR027C, strain aat2, active compounds read low 1.02 | locus YLR039C, strain RIC1, active compounds read low 1.05 | locus YLR058C, strain SHM2, active compounds read low 1.01 | locus YLR102C, strain apc9, active compounds read low 1.01 | locus YLR221C, strain rsa3, active compounds read low 1.05 | locus YLR258W, strain gsy2, active compounds read low 1.01 | locus YLR262C, strain YPT6 (second series), active compounds read low 1.06 | locus YLR268W, strain sec22, active compounds read low 0.976 | locus YLR320W, strain mms22, active compounds read low 1.03 | locus YLR330W, strain CHS5, active compounds read low 1 | locus YLR342W, strain FKS1, active compounds read low 1.02 | locus YLR357W, strain rsc2, active compounds read low 1.02 | locus YLR370C, strain arc18, active compounds read low 1.02 | locus YLR371W, strain rom2, active compounds read low 0.957 | locus YLR384C, strain iki3, active compounds read low 1.03 | locus YLR418C, strain cdc73, active compounds read low 1.05 | locus YML016C, strain PPZ1, active compounds read low 1.01 | locus YML032C, strain rad52, active compounds read low 0.987 | locus YML120C, strain ndi1, active compounds read low 1.01 | locus YML124C, strain tub3, active compounds read low 0.998 | locus YMR058W, strain fet3, active compounds read low 1.01 | locus YMR078C, strain ctf18, active compounds read low 1.01 | locus YMR125W, strain sto1, active compounds read low 1.04 | locus YMR129W, active compounds read low 1.03 | locus YMR205C, strain PFK2, active compounds read low 1.05 | locus YMR223W, strain ubp8, active compounds read low 1 | locus YMR231W, strain pep5, active compounds read low 1.02 | locus YMR307W, strain GAS1, active compounds read low 0.91 | locus YNL067W, strain RPL9B, active compounds read low 1.04 | locus YNL071W, strain lat1, active compounds read low 1.02 | [1] 1.01 | locus YNL153C, strain GIM3, active compounds read low 1.04 | locus YNL209W, strain ssb2, active compounds read low 1.03 | locus YNL233W, strain BNI4, active compounds read low 1.03 | locus YNL248C, strain rpa49, active compounds read low 1.03 | locus YNL250W, strain rad50, active compounds read low 1.03 | locus YNL271C, strain bni1, active compounds read low 0.999 | locus YNL298W, strain CLA4, active compounds read low 0.997 | locus YNL307C, strain MCK1, active compounds read low 1.01 | locus YNL322C, strain KRE1 (second series), active compounds read low 1.03 | locus YNR049C, strain mso1, active compounds read low 1.02 | locus YNR052C, strain pop2, active compounds read low 1.04 | locus YOL012C, strain htz1 0.777 | locus YOL147C, strain pex11, active compounds read low 0.991 | locus YOR001W, strain rrp6, active compounds read low 1.03 | locus YOR061W, strain CKA2, active compounds read low 1.01 | locus YOR069W, strain VPS5, active compounds read low 1.01 | locus YOR070C, strain gyp1, active compounds read low 1.02 | locus YOR080W, strain dia2, active compounds read low 1.02 | locus YOR083W, strain WHI5, active compounds read low 1.02 | locus YOR106W, strain vam3, active compounds read low 1.05 | locus YOR136W, strain idh2, active compounds read low 1.01 | locus YOR144C, strain elg1, active compounds read low 0.997 | locus YOR184W, strain ser1, active compounds read low 0.967 | locus YOR265W, strain rbl2, active compounds read low 1.03 | locus YOR270C, strain vph1, active compounds read low 1.04 | locus YOR290C, strain snf2, active compounds read low 1.03 | locus YOR316C, strain cot1, active compounds read low 1.01 | locus YPL051W, strain arl3, active compounds read low 1.03 | [2] 1.01 | locus YPL078C, strain atp4, active compounds read low 1 | locus YPL106C, strain sse1, active compounds read low 1.02 | locus YPL240C, strain hsp82, active compounds read low 1.01 | locus YPL241C, strain CIN2, active compounds read low 0.996 | locus YPR119W, strain clb2, active compounds read low 0.995 | locus YPR141C, strain kar3, active compounds read low 0.99 | locus YPR163C, strain tif3, active compounds read low 0.992 | locus YPR167C, strain met16, active compounds read low 1.01 | strain wtn01, active compounds read low 0.965
